Results from PubChem BioAssay (EPA / NIEHS).
Active and inactive are the calls of the source. The calls were made as follows: active = hit-call score of the fitted dose curve at least 0.9, where 1 is the maximum; inactive = score below 0.9.

Experiments:
[1] = read-out: Transforming growth factor beta 1 (TGFb1), TGFB1 (gene 7040); experiment: BSK_KF3CT_TGFb1: BioMAP Diversity Plus: KF3CT Assay for Transforming growth factor beta 1 (TGFb1) Biomarker Activity (AID 2283072); settings: primary human keratinocytes with fibroblasts; actives raise or lower the signal
Method in brief: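 Human keratinocyte/foreskin fibroblast co-culture; TGF-b1 measured by ELISA 24 h after dosing, fitted bidirectionally versus DMSO. Cytotoxicity checked in parallel cultures by total protein (SRB staining, 560 nm).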

[2] = read-out: C-C motif chemokine 2 (Homo sapiens) (UniProt P13500); experiment: BSK_KF3CT_MCP1: BioMAP Diversity Plus: KF3CT Assay for Monocyte Chemoattractant Protein 1 (MCP1/CCL2) Biomarker Activity (AID 2283073); settings: primary human keratinocytes with fibroblasts; actives raise or lower the signal
Method in brief: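 KF3CT skin co-culture (keratinocytes/foreskin fibroblasts), 24 h post-dose; MCP-1 by ELISA; gain/loss of signal fit bidirectionally vs DMSO baseline.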

[3] = read-out: Matrix Metallopeptidase 9 (MMP9), MMP9 (gene 4318); experiment: BSK_KF3CT_MMP9: BioMAP Diversity Plus: KF3CT Assay for Matrix Metallopeptidase 9 (MMP9) Biomarker Activity (AID 2283074); settings: primary human keratinocytes with fibroblasts; actives raise or lower the signal;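 as to AC50: MMP9 protein level quantified by ELISA in the co-culture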
Method in brief: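 Human keratinocyte and foreskin fibroblast co-culture exposed to chemicals for 24 h; MMP9 biomarker measured by ELISA, bidirectional fitting relative to DMSO; cytotoxicity tracked by SRB total protein staining in parallel cultures.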

[4] = read-out: urokinase plasminogen activator (uPA), PLAU (gene 5328); experiment: BSK_KF3CT_uPA: BioMAP Diversity Plus: KF3CT Assay for urokinase plasminogen activator (uPA) Biomarker Activity (AID 2283075); settings: primary human keratinocytes with fibroblasts; actives raise or lower the signal
Method in brief: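 Primary human keratinocyte/foreskin fibroblast co-culture exposed to chemical; uPA measured by ELISA at 24 h. Bidirectional fit versus DMSO, with parallel SRB total-protein staining for cytotoxicity.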

CD40, CD40 (gene 958) [5] = experiment: BSK_LPS_CD40: BioMAP Diversity Plus: LPS Assay for CD40 Biomarker Activity (AID 2283076); settings: primary human HUVEC with PBMC; actives raise or lower the signal
Method in brief: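 ELISA readout of CD40 in HUVEC/PBMC co-culture (BSK_LPS system), 24 h post-dosing; bidirectional curve fit, DMSO baseline; parallel SRB total-protein staining for cytotoxicity.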

[6] = read-out: E-selectin (Homo sapiens) (UniProt P16581); experiment: BSK_LPS_Eselectin: BioMAP Diversity Plus: LPS Assay for Eselectin Biomarker Activity (AID 2283077); settings: primary human HUVEC with PBMC; actives raise or lower the signal
Method in brief: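 ELISA readout of E-selectin, 24 h post-dose, HUVEC + PBMC co-culture (LPS system). Gain or loss of signal vs DMSO baseline, bidirectional fit.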

[7] = read-out: Interleukin-8 (IL8), CXCL8 (gene 3576); experiment: BSK_LPS_IL8: BioMAP Diversity Plus: LPS Assay for Interleukin-8 (IL8) Biomarker Activity (AID 2283078); settings: primary human HUVEC with PBMC; actives raise or lower the signal
Method in brief: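 HUVEC + PBMC co-culture, LPS-activated; test chemicals dosed, IL-8 read by ELISA at 24 h. Bidirectional curve fit vs DMSO baseline (gain or loss of signal).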

[8] = BSK_LPS_SRB: Viability Assessment in the BioMAP Diversity Plus: LPS Assay (AID 2283079); settings: primary human HUVEC with PBMC;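 also: total protein by sulforhodamine B absorbance as a cytotoxicity measure; measured one day after compound addition; fitted in both directions against DMSO so loss or gain of signal counts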
Method in brief: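 HUVEC + PBMC co-culture, LPS-stimulated; compound 24 h. 10% TCA fix, 0.1% SRB stain, A560. Bidirectional fit vs DMSO.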

[9] = read-out: Interleukin-1 alpha (IL1a), IL1A (gene 3552); experiment: BSK_LPS_IL1a: BioMAP Diversity Plus: LPS Assay for Interleukin-1 alpha (IL1a) Biomarker Activity (AID 2283080); settings: primary human HUVEC with PBMC; actives raise or lower the signal
Method in brief: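 HUVEC/PBMC co-culture, LPS system; 24 h after dosing; IL-1a by ELISA; gain or loss of signal fitted bidirectionally vs DMSO baseline.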

[10] = read-out: Monocyte Chemoattractant Protein-1 (MCP1), CCL2 (gene 6347); experiment: BSK_LPS_MCP1: BioMAP Diversity Plus: LPS Assay for Monocyte Chemoattractant Protein-1 (MCP1) Biomarker Activity (AID 2283081); settings: primary human HUVEC with PBMC; actives raise or lower the signal;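 also: secreted MCP-1 protein quantified by ELISA in culture supernatant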
Method in brief: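 ELISA read-out of MCP-1 after 24 h chemical dosing of a human umbilical vein endothelial cell/peripheral blood mononuclear cell co-culture stimulated with LPS. Gain or loss of signal fitted relative to DMSO controls.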

[11] = BSK_LPS_PGE2: BioMAP Diversity Plus: LPS Assay for Prostaglandin E2 (PGE2) Biomarker Activity (AID 2283082); settings: primary human HUVEC with PBMC; actives raise or lower the signal;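 as to AC50: secreted prostaglandin E2 measured by ELISA in LPS-stimulated co-culture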
Method in brief: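 HUVEC plus human PBMC co-culture stimulated with LPS; secreted PGE2 quantified by ELISA 24 h after chemical dosing. Activity fitted bidirectionally against DMSO baseline; parallel SRB staining (0.1% SRB after 10% TCA fixation, 560 nm) flags overt cytotoxicity.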

[12] = read-out: Macrophage colony-stimulating factor (MCSF), CSF1 (gene 1435); experiment: BSK_LPS_MCSF: BioMAP Diversity Plus: LPS Assay for Macrophage colony-stimulating factor (MCSF) Biomarker Activity (AID 2283083); settings: primary human HUVEC with PBMC; actives raise or lower the signal
Method in brief: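 HUVEC + PBMC co-culture (human primary), 24 h post-dose; M-CSF by ELISA; gain/loss of signal fitted bidirectionally vs DMSO baseline.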

[13] = read-out: Tissue Factor, F3 (gene 2152); experiment: BSK_LPS_TissueFactor: BioMAP Diversity Plus: LPS Assay for Tissue Factor Biomarker Activity (AID 2283084); settings: primary human HUVEC with PBMC; actives raise or lower the signal
Method in brief: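 HUVEC/PBMC co-culture, LPS-activated; CD142 ELISA read 24 h post-dose; bidirectional curve fit vs DMSO negative control.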

[14] = read-out: Tumor necrosis factor (Homo sapiens) (UniProt P01375); experiment: BSK_LPS_TNFa: BioMAP Diversity Plus: LPS Assay for Tumour Necrosis Factor alpha (TNFa) Biomarker Activity (AID 2283085); settings: primary human HUVEC with PBMC; actives raise or lower the signal
Method in brief: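 Human umbilical vein endothelial cells co-cultured with PBMC and stimulated with LPS. TNFa was measured by ELISA 24 h after chemical dosing, fitted bidirectionally relative to DMSO.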

[15] = read-out: Vascular cell adhesion molecule 1 (VCAM1), VCAM1 (gene 7412); experiment: BSK_LPS_VCAM1: BioMAP Diversity Plus: LPS Assay for Vascular cell adhesion molecule 1 (VCAM1) Biomarker Activity (AID 2283086); settings: primary human HUVEC with PBMC; actives raise or lower the signal
Method in brief: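 Human umbilical vein endothelial cells co-cultured with PBMC and stimulated with LPS; VCAM-1 measured by ELISA 24 h after dosing. Bidirectional curve fitting against DMSO baseline; cytotoxicity tracked in parallel by SRB total-protein staining.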

CD38, CD38 (gene 952) = experiment: BSK_SAg_CD38: BioMAP Diversity Plus: SAg Assay for CD38 Biomarker Activity (AID 2283087); settings: primary human HUVEC with PBMC; actives raise or lower the signal
Method in brief: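 Human HUVEC plus PBMC co-culture stimulated with superantigen; CD38 measured by ELISA 24 h after chemical dosing. Fluorescence read-out, bidirectional fit against DMSO; cytotoxicity tracked in parallel by SRB and Alamar Blue.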

CD40, CD40 (gene 958) [16] = experiment: BSK_SAg_CD40: BioMAP Diversity Plus: SAg Assay for CD40 Biomarker Activity (AID 2283088); settings: primary human HUVEC with PBMC; actives raise or lower the signal
Method in brief: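 HUVEC/PBMC co-culture, 24 h post-dose; CD40 by ELISA, fluorescence intensity; bidirectional fit vs DMSO negative control.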

CD69, CD69 (gene 969) = experiment: BSK_SAg_CD69: BioMAP Diversity Plus: SAg Assay for CD69 Biomarker Activity (AID 2283089); settings: primary human HUVEC with PBMC; actives raise or lower the signal;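 also: cell surface CD69 protein quantified by ELISA with fluorescence detection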
Method in brief: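 Values derive from bidirectional fitting relative to DMSO vehicle. Cells: umbilical vein endothelium plus peripheral blood mononuclear cells, treated 24 h before fluorescent ELISA for CD69.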

[17] = read-out: Monocyte Chemoattractant Protein-1 (MCP1), CCL2 (gene 6347); experiment: BSK_SAg_MCP1: BioMAP Diversity Plus: SAg Assay for Monocyte Chemoattractant Protein-1 (MCP1) Biomarker Activity (AID 2283090); settings: primary human HUVEC with PBMC; actives raise or lower the signal
Method in brief: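 MCP-1 levels in the endothelial–PBMC SAg co-culture were quantified by ELISA at 24 h post-dosing; both increases and decreases versus DMSO scored. Cytotoxicity monitored by SRB total protein in parallel cultures.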

Measured: AC50

E-selectin (Homo sapiens), sequence (P16581 whole entry, looked up): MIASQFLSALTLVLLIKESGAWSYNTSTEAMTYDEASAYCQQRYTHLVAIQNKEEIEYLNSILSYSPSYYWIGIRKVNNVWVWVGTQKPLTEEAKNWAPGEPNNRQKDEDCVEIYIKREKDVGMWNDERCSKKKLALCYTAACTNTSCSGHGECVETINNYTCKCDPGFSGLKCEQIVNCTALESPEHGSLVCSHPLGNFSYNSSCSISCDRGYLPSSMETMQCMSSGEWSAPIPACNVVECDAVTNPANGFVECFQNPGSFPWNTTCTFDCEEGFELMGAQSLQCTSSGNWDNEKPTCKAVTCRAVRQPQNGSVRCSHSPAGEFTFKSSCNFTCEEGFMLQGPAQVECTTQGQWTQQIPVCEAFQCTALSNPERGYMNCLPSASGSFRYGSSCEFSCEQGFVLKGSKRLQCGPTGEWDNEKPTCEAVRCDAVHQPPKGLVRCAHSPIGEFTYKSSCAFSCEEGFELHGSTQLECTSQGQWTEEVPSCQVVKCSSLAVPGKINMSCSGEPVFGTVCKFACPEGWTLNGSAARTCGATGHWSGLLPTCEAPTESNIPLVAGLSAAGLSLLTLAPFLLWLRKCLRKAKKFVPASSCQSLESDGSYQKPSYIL
Tumor necrosis factor (Homo sapiens), sequence (P01375 whole entry, looked up): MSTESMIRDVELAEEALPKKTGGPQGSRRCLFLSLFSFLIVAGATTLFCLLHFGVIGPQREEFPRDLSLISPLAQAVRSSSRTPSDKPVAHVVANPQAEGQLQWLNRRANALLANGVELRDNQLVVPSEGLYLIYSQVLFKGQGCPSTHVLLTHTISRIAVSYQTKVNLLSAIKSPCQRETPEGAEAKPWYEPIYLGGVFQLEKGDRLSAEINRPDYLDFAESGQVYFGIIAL

CCN(CC)C(=O)c1cc(S(=O)(=O)Cc2ccccc2)c(N2CCC(c3ccccc3)CC2)cc1N(CC)CCN(C)C
active: [3] 24 µM | CD40, CD40 (gene 958) [5] 8.94 µM | [6] 27.6 µM | [7] 18.7 µM | [8] 10.5 µM | [9] 8.53 µM | [10] 19.5 µM | [12] 11.8 µM | [13] 33.5 µM | [14] 12.4 µM | [15] 11.5 µM | CD38, CD38 (gene 952) 9.58 µM | CD40, CD40 (gene 958) [16] 10.4 µM | CD69, CD69 (gene 969) 9.82 µM | [17] 11.8 µM
inactive: [1] | [2] | [4] | [11]

Cc1c2ccccc2c(C)c2c1ccc1ccccc12
active: CD40, CD40 (gene 958) [5] 15.3 µM | [8] 24.8 µM | [9] 26.8 µM | [10] 25.3 µM | [12] 20 µM | [15] 24.1 µM | CD40, CD40 (gene 958) [16] 22.3 µM | CD69, CD69 (gene 969) 20 µM
inactive: [1] | [2] | [3] | [4] | [6] | [7] | [11] | [13] | [14] | [17]

Cc1oc2c(NC(=O)c3c(Cl)cccc3Cl)cccc2c1C(C)(C)O
inactive: [1] | [2] | [3] | [4] | CD40, CD40 (gene 958) [5] | [7] | [9] | [14] | [15]
active: [6] 6.04 µM | [8] 26.5 µM | [11] 21.1 µM | [13] 4.5 µM | CD38, CD38 (gene 952) 21.3 µM | CD40, CD40 (gene 958) [16] 20.9 µM | CD69, CD69 (gene 969) 19.2 µM | [17] 7.57 µM
